According to the supplement of paper PMC4709259:
Counter-ions that a name gives are not always drawn. ± gives the standard deviation.

tested on: Jurkat; test: mean cell size (FSC-A) relative to DMSO control (fraction of control); higher = larger cells; conditions: 48 h
Summary of the method: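 Jurkat cells seeded at 600 cells/µl were incubated 1 h, then exposed for 48h to the Enzo Screen-Well FDA Approved Drug Library v2.0 at 25µM in 0.9% (v/v) final DMSO. Drugs that cut counts below 20% of controls were diluted 10-fold and retested, down to 25nM. Cell count and mean cell size (forward scatter area) were read on an Accuri C6 flow cytometer, relative to solvent-only controls. Plates held 6-12 controls; values are means of 3 biological replicates.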

Question: `CN(C)C(=O)C(CCN1CCC(O)(c2ccc(Cl)cc2)CC1)(c1ccccc1)c1ccccc1` [Loperamide·HCl] (concentration: 25 µM) was tested. Which mean cell size did it give?
Answer: The mean cell size was 0.988 ± 0.033.

Question: Which mean cell size does the source give for `CC1(C)C[C@@H]1C(=O)N/C(=C\CCCCSC[C@H](N)C(=O)O)C(=O)O` [Cilastatin·Na] (concentration: 25 µM) here?
Answer: Its mean cell size is 0.942 ± 0.011.

Question: For `Nc1nc(=O)n([C@@H]2CS[C@H](CO)O2)cc1F` [Emtricitabine] (concentration: 25 µM), which mean cell size is on record?
Answer: The mean cell size was 1.03 ± 0.019.

Question: With `C[C@H]1O[C@H](O[C@H]2[C@H](O)[C@@H](O)[C@@H](O[C@@H]([C@H](O)[C@@H](O)C=O)[C@H](O)CO)O[C@@H]2CO)[C@H](O)[C@@H](O)[C@@H]1N[C@H]1C=C(CO)[C@@H](O)[C@H](O)[C@H]1O` [Acarbose] (concentration: 25 µM) as the compound, how does the mean cell size read?
Answer: The mean cell size was 1.04 ± 0.047.

Question: For `Clc1ccc(CSC(Cn2ccnc2)c2ccc(Cl)cc2Cl)cc1` (centres undefined) [Sulconazole Nitrate] (concentration: 25 µM), which mean cell size is on record?
Answer: Its mean cell size is 0.953 ± 0.023.

Question: For `COc1nc(N)nc2c1ncn2[C@@H]1O[C@H](CO)[C@@H](O)[C@@H]1O` [Nelarabine] (concentration: 25 µM), which mean cell size is on record?
Answer: Its mean cell size is 1.4 ± 0.014.

Question: For `CC(C)n1c(/C=C/[C@H](O)C[C@H](O)CC(=O)O)c(-c2ccc(F)cc2)c2ccccc21` [Fluvastatin·Na] (concentration: 25 µM), which mean cell size is on record?
Answer: The mean cell size was 0.972 ± 0.059.

Question: For `CC1=C(/C=C/C(C)=C/C=C/C(C)=C/C(=O)O)C(C)(C)CCC1` [Tretinoin] (concentration: 25 µM), which mean cell size is on record?
Answer: Its mean cell size is 0.88 ± 0.031.

Question: How did the mean cell size turn out when `NC(=O)C(c1ccccc1)(c1ccccc1)[C@@H]1CCN(CCc2ccc3c(c2)CCO3)C1` [Darifenacin·HBr] (concentration: 25 µM) was run?
Answer: The mean cell size was 1.02 ± 0.015.

Question: Which mean cell size does the source give for `CCc1ccc(CCOc2ccc(CC3SC(=O)NC3=O)cc2)nc1` (centres undefined) [Pioglitazone·HCl] (concentration: 25 µM) here?
Answer: Its mean cell size is 0.966 ± 0.039.

Question: How did the mean cell size turn out when `CO/N=C(\C(=O)N[C@@H]1C(=O)N2C(C(=O)O)=C(CSc3nc(=O)c(=O)[nH]n3C)CS[C@H]12)c1csc(N)n1` [Ceftriaxone·Na] (concentration: 25 µM) was run?
Answer: Its mean cell size is 0.969 ± 0.028.

Question: `Oc1ccc(C2CNCCc3c2cc(O)c(O)c3Cl)cc1` (centres undefined) [Fenoldopam Mesylate] (concentration: 25 µM) was tested. Which mean cell size did it give?
Answer: Its mean cell size is 0.886 ± 0.059.

Question: For `CNCCCN1c2ccccc2CCc2ccccc21` [Desipramine·HCl] (concentration: 25 µM), which mean cell size is on record?
Answer: Its mean cell size is 0.9721 ± 0.0012.

Question: `COC(=O)CCC(=O)CN` [Methyl Aminolevulinate·HCl] (concentration: 25 µM) was tested. Which mean cell size did it give?
Answer: The mean cell size was 0.99 ± 0.033.

Question: Which mean cell size does the source give for `CC1(C)NC(=O)N(c2ccc([N+](=O)[O-])c(C(F)(F)F)c2)C1=O` [Nilutamide] (concentration: 25 µM) here?
Answer: Its mean cell size is 0.954 ± 0.029.

Question: For `CC(C)(C)NCC(O)COc1cccc2c1CC(O)C(O)C2` (centres undefined) [Nadolol] (concentration: 25 µM), which mean cell size is on record?
Answer: Its mean cell size is 0.928 ± 0.041.

Question: How did the mean cell size turn out when `CN(N=O)C(=O)N[C@@H]1[C@@H](O)[C@H](O)[C@@H](CO)O[C@@H]1O` [Streptozocin] (concentration: 25 µM) was run?
Answer: The mean cell size was 0.939 ± 0.014.

Question: `Brc1c(NC2=NCCN2)ccc2nccnc12` [Brimonidine] (concentration: 25 µM) was tested. Which mean cell size did it give?
Answer: The mean cell size was 0.954 ± 0.027.

Question: How did the mean cell size turn out when `CN1C(=O)OC(C)(C)C1=O` [Trimethadione] (concentration: 25 µM) was run?
Answer: The mean cell size was 1.07 ± 0.016.

Question: Which mean cell size does the source give for `NCCCC(N)(C(=O)O)C(F)F` (centres undefined) [Eflornithine·HCl] (concentration: 25 µM) here?
Answer: Its mean cell size is 0.958 ± 0.019.

Question: How did the mean cell size turn out when `CC(C)OC(=O)C(C)(C)Oc1ccc(C(=O)c2ccc(Cl)cc2)cc1` [Fenofibrate] (concentration: 25 µM) was run?
Answer: Its mean cell size is 1.01 ± 0.04.

Question: How did the mean cell size turn out when `CN(C)CCOc1ccc(/C(=C(/CCCl)c2ccccc2)c2ccccc2)cc1` [Toremifene Base] (concentration: 25 µM) was run?
Answer: The mean cell size was 0.9556 ± 0.0078.

Question: Which mean cell size does the source give for `CC(=O)Oc1ccc(C(c2ccc(OC(C)=O)cc2)c2ccccn2)cc1` [Bisacodyl] (concentration: 25 µM) here?
Answer: The mean cell size was 0.915 ± 0.013.

Question: `C#C[C@]1(O)CC[C@H]2[C@@H]3CCc4cc(OC)ccc4[C@H]3CC[C@@]21C` [Mestranol] (concentration: 25 µM) was tested. Which mean cell size did it give?
Answer: Its mean cell size is 1.01 ± 0.022.

Question: Which mean cell size does the source give for `CN(C)CCC(c1ccc(Br)cc1)c1ccccn1` (centres undefined) [Brompheniramine Maleate] (concentration: 25 µM) here?
Answer: Its mean cell size is 0.946 ± 0.034.

Question: For `OCCN1CCN(CCCN2c3ccccc3Sc3ccc(Cl)cc32)CC1` [Perphenazine] (concentration: 2.5 µM), which mean cell size is on record?
Answer: The mean cell size was 1 ± 0.029.

Question: Which mean cell size does the source give for `CC(=O)N[C@@H](CS)C(=O)O` [Acetylcysteine] (concentration: 25 µM) here?
Answer: The mean cell size was 1.02 ± 0.059.

Question: With `CC(C)(S)[C@@H](N)C(=O)O` [Penicillamine (D-Penicillamine)] (concentration: 25 µM) as the compound, how does the mean cell size read?
Answer: The mean cell size was 0.954 ± 0.042.

Question: How did the mean cell size turn out when `CN(C/C=C/C#CC(C)(C)C)Cc1cccc2ccccc12` [Terbinafine·HCl] (concentration: 25 µM) was run?
Answer: The mean cell size was 0.947 ± 0.018.

Question: With `C[C@@H]1NC(=O)[C@@H](N)CNC(=O)[C@H](C2CCNC(=N)N2)NC(=O)/C(=C/NC(N)=O)NC(=O)[C@H](CNC(=O)CC(N)CCCN)NC1=O.N=C1NCC[C@H]([C@@H]2NC(=O)/C(=C/NC(N)=O)NC(=O)[C@H](CNC(=O)C[C@@H](N)CCCN)NC(=O)[C@H](CO)NC(=O)[C@@H](N)CNC2=O)N1` [Capreomycin Sulfate] (concentration: 25 µM) as the compound, how does the mean cell size read?
Answer: Its mean cell size is 0.97 ± 0.044.

Question: How did the mean cell size turn out when `CC1(C)O[C@@H]2C[C@H]3[C@@H]4C[C@H](F)C5=CC(=O)C=C[C@]5(C)[C@H]4[C@@H](O)C[C@]3(C)[C@]2(C(=O)CO)O1` [Flunisolide] (concentration: 2.5 µM) was run?
Answer: The mean cell size was 0.996 ± 0.021.

Question: `CNCCC=C1c2ccccc2CCc2ccccc21` [Nortriptyline·HCl] (concentration: 25 µM) was tested. Which mean cell size did it give?
Answer: Its mean cell size is 1.06 ± 0.025.

Question: For `COCCCOc1ccnc(C[S+]([O-])c2nc3ccccc3[nH]2)c1C` (centres undefined) [Rabeprazole·Na] (concentration: 25 µM), which mean cell size is on record?
Answer: Its mean cell size is 0.923 ± 0.02.

Question: How did the mean cell size turn out when `CCCN(CCC)CCc1cccc2c1CC(=O)N2` [Ropinirole·HCl] (concentration: 25 µM) was run?
Answer: Its mean cell size is 0.974 ± 0.012.

Question: How did the mean cell size turn out when `OCCOCCN1CCN(C(c2ccccc2)c2ccc(Cl)cc2)CC1` (centres undefined) [Hydroxyzine Dihydrochloride] (concentration: 25 µM) was run?
Answer: The mean cell size was 0.948 ± 0.021.

Question: For `COC(=O)C1=C(C)NC(C)=C(C(=O)OCCN(C)Cc2ccccc2)C1c1cccc([N+](=O)[O-])c1` (centres undefined) [Nicardipine·HCl] (concentration: 25 µM), which mean cell size is on record?
Answer: Its mean cell size is 1.01 ± 0.071.

Question: How did the mean cell size turn out when `NS(=O)(=O)c1cc2c(cc1Cl)N=CNS2(=O)=O` [Chlorothiazide] (concentration: 25 µM) was run?
Answer: The mean cell size was 0.926 ± 0.011.

Question: How did the mean cell size turn out when `CC(CCc1ccccc1)NCC(O)c1ccc(O)c(C(N)=O)c1` (centres undefined) [Labetalol·HCl] (concentration: 25 µM) was run?
Answer: The mean cell size was 0.928 ± 0.049.

Question: How did the mean cell size turn out when `C/C(=C\C(=O)OCCCCCCCCC(=O)O)C[C@@H]1OC[C@H](C[C@@H]2O[C@H]2[C@@H](C)[C@H](C)O)[C@@H](O)[C@H]1O` [Mupirocin] (concentration: 25 µM) was run?
Answer: Its mean cell size is 0.928 ± 0.065.
